An excerpt weighted towards active compounds, which were near 2.4% of everything screened.
ULK1 primary = ULK1 kinase inhibitors, primary screen, biochemical, AlphaScreen; Serine/threonine-protein kinase ULK1 (Homo sapiens), O75385; actives 1.9% (n = 30,000); inhibition, % at 5.96 µM; AlphaScreen Atg13 phosphorylation by ULK1, luminescence; in the data active = inhibition above about 43%;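 note: 0% = median of compound wells and 100% = no enzyme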
ASK1 inh = ASK1 kinase inhibitors, primary screen, biochemical, AlphaScreen; actives 0.99% (n = 22,000); inhibition, % at 7.44 µM; AlphaScreen MKK6 phosphorylation by ASK1, luminescence; Mitogen-activated protein kinase kinase kinase 5 (Homo sapiens), Q99683; in the data active = inhibition above about 35%;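 note: 0% = median of compound wells and 100% = no enzyme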
AlphaScreen intf = AlphaScreen signal interference by compounds, dose response, artefact control for ASK1 inhibitor project, biochemical, TruHits beads | shares compounds with ASK1 inh | signal interference counterscreen | IC50, µM | actives 20% (n = 220) | AID 1159604, 2016;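 active = IC50 of 10 µM or lower in the counterscreen; inactive = IC50 above 10 µM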;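 note: loss of AlphaScreen light from TruHits beads alone with no ASK1 enzyme present; potency of signal reduction so a low IC50 flags an assay artifact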
* = called active by the depositor; i = inactive; . = no result shown; ! = not confirmed by another sample.

SMILES	ULK1 primary	ASK1 inh	AlphaScreen intf
CN(C)CCOc1cc(-c2cn[nH]c2)ccc1NC(=O)C1CCc2ccccc2C1 (stereo unspecified)	-30	-14	.
CN(c1ncccc1CNc1cc(Nc2ccc3c(c2)CC(=O)N3)ncc1C(F)(F)F)S(C)(=O)=O	31	12	.
CC(C)(C)OC(=O)N[C@@H](c1ccccc1)c1nc(-c2ccc(-c3ccncc3)cc2)no1	-5	-25	.
COc1ccc(-c2nc(C)cc(Nc3ccc(N4CCOCC4)cc3)n2)cc1	0	50*	i
COc1cc(C(=O)NS(=O)(=O)c2ccccc2C)ccc1Cc1cn(C)c2ccc(NC(=O)OC3CCCC3)cc12	65*	.	.
c1cc(-c2ccc3[nH]ncc3c2)nc(Nc2ccc(N3CCOCC3)cc2)n1	65*	38*	>19
c1ccc(-n2nnnc2Nc2cnn(-c3cccc(-c4nc5ccncc5[nH]4)c3)c2)cc1	-35	-3	.
CCN(CC)C(=O)C1CCCN(c2nc(NCc3cccnc3)c3cc(OC)c(OC)cc3n2)C1 (stereo unspecified)	9	2	.
CC(=O)Nc1ccc(Nc2cc(C)nc(N3CCc4ccccc4C3)n2)cc1	-9	8	.
COc1cccc(CNC(=O)Nc2ccc(-c3cn[nH]c3)cc2OC2CCNCC2)c1	1	-17	.
Cc1cc(NCc2cccc(C(F)(F)F)c2)nc(Nc2ccc(N3CCOCC3)cc2)n1	-9	40*!	4.6*
Cc1nc(C)n(-c2ccc(Nc3nccc(-c4cccc(-n5ccnc5)c4)n3)cc2)n1	-92	-72	.
COc1cc2nc(Nc3ccccc3)nc(Nc3ccc(NC(C)=O)cc3)c2cc1OC	-5	3	.
COc1cc(Nc2ccnc(Nc3cccc(N(C)C)c3)n2)cc(OC)c1OC	19	39*	6.9*
COc1cc(N2CCOCC2)ccc1Nc1cc(Nc2ccccn2)c(C(F)(F)F)cn1	39	25	.
N#Cc1cc(-c2ccnc(Nc3ccc(N4CCOCC4)cc3)n2)cc(N2CCN(C3CC3)CC2)c1	8	-6	.
Cn1nnc(-c2ccc(Nc3nccc(-c4ccc(N5CCC(O)CC5)c(C#N)c4)n3)cc2)n1	28	0	.
CN1CCN(C(=O)c2ccc(Nc3nccc(-c4ccccc4)n3)cc2)CC1	-1	22	.
Nc1cc(C2=C3C=CN=C3C(=O)NCC2)c(O)[nH]1	71*	38*	>19
COc1ccc(CCNc2ccnc(Nc3cccc(N(C)C)c3)n2)cc1	7	38*	i
O=C(Nc1ccc2[nH]ncc2c1)C(O)c1ccc(Cl)cc1 (stereo unspecified)	9	-15	.
Cn1cc(-c2ccc3cnc(Nc4ccc(-c5ccc(N6CCOCC6)nc5)cc4)nc3c2Cl)cn1	43*	38*	>19
